test system: Plasmodium falciparum; assay: GSK_TCMDC: Inhibition of Plasmodium falciparum 3D7 in whole red blood cells, using parasite LDH activity as an index of growth. Test compounds present at 2uM; format: functional

| SMILES | Inhibition [%] |
| --- | --- |
| CCCCN1CCN(Cc2cccc(NC(=O)c3ccc(Cl)c(Cl)c3)c2)CC1.O=C(O)C(F)(F)F | 88 |
| CC1CN(c2cnn(Cc3cccc(NC(=O)Nc4cccc(C(F)(F)F)c4)c3)c(=O)c2Cl)CC(C)N1.O=C(O)C(F)(F)F (centres undefined) | 96 |
| O=C(Nc1cccc(-c2ccc(-c3nc4cc(F)ccc4[nH]3)s2)c1)c1cccnc1 | 100 |
| Cc1cccc2nc(C3CCN(CC4CCN(C(=O)/C=C/c5ccc(Cl)c(Cl)c5)CC4)CC3)[nH]c12 | 100 |
| CCN(CC)/C(=N/C(=N)Nc1ccc(C)cc1)NCCCCCCN/C(=N\C(=N)Nc1ccc(C)cc1)N(CC)CC | 97 |
| CCNc1cc(C(=O)N[C@@H](Cc2ccccc2)[C@H](O)CNCc2cccc(OC)c2)c(OC)c(N2CCCCS2(=O)=O)c1 | 97 |
| CCCc1ccc(S(=O)(=O)Nc2ccc3c(c2)CCC3)cc1 | 96 |
| CC(C)CNCc1cccc(-c2ccc(CN(CCCN3CCN(C)CC3)C(=O)CCC3CCCC3)cc2)c1.O=C(O)C(F)(F)F | 98 |
| Cn1nc(-c2cccc(CNCCc3cccs3)c2)c2cnc(NC3CCCC3)nc21 | 97 |
| COc1ccc2nccc([C@@H](O)CN3CCC(NCc4ccc5c(c4)NC(=O)CO5)CC3)c2c1.Cl | 99 |
| CCN(CC)CCN(Cc1ccc(-c2ccc(Cl)s2)cc1)C(=O)Cn1c(CCc2cccc(F)c2F)nc(=O)c2ccccc21.O=C(O)C(O)C(O)C(=O)O | 96 |
| CC(C)c1ccc2c(c1)c(SC(C)(C)C)c(CC(C)(C)C#N)n2Cc1ccc(Cl)cc1 | 96 |
| Cl.N#Cc1ccc2c(c1)CCN(CCC1CCC(NC(=O)/C=C/c3cc(Br)cs3)CC1)CC2 (centres undefined) | 93 |
| O=C(Nc1cccc(CN2CCN(C(=O)c3cccc(Cl)c3)CC2)c1)c1cccs1.O=C(O)C(F)(F)F | 94 |
| CC(C)COc1ccc(Cl)cc1Cc1ccc(-c2nc3ccc(Cl)cc3[nH]2)o1 | 97 |
| Cl.O=c1ccc2ncc(Cl)c3c2n1CC3CN1CCC(NCc2cc3c(cn2)OCCO3)CC1 (centres undefined) | 96 |
| O=C(Nc1cccc(-c2ccc(-c3nc4ccccc4[nH]3)cc2)c1)c1cccnc1 | 100 |

| SMILES | Inhibition [%] |
| --- | --- |
| CC(C)c1sc(N2CCN(C)CC2)nc1C(=O)Nc1cccc2c1CCCC2.O=C(O)C(F)(F)F | 98 |
| NC(=O)c1cccc(C(=O)Nc2cccc(-c3cccc(-c4nc5cc(F)ccc5[nH]4)c3)c2)c1 | 100 |
| CCn1c(-c2nonc2N)nc2cnc(Oc3cccc(NC(=O)c4ccc(OCCN5CCCC5)cc4)c3)cc21 | 92 |
| COc1cccc2sc(N3CCN(C(=O)c4ccc([N+](=O)[O-])o4)CC3)nc12 | 95 |
| O=C(O)C(F)(F)F.c1ccc2c(c1)CN(Cc1cc3ccccc3[nH]1)CC1(CCN(Cc3c[nH]c4cnccc34)CC1)O2 | 100 |
| COC(=O)C(C)NCC(=O)c1ccccc1.Cl (centres undefined) | 97 |
| O=C(NC1CCN(Cc2ccccc2)CC1)c1ccc(-c2nc3cc(Cl)c(Cl)cc3[nH]2)c(F)c1 | 100 |
| O=C(NCCN1CCCCC1)c1cc2cc(-c3ccccc3)ccc2n1S(=O)(=O)c1ccccc1 | 90 |
| CC(C)(C)c1ccc(CN2CCC(NC(=O)c3ccc(-c4cccc(Cl)c4)s3)CC2)cc1.O=C(O)C(F)(F)F | 99 |
| O=C(C=Cc1ccc(Cl)c(Cl)c1)NCCCCCN1CCC(CCNC(=O)c2sc3ccccc3c2Cl)CC1 | 88 |
| CC(C)(C)c1ccc(C(=O)Nc2ccc3nc4c(c(N)c3c2)CCCC4)cc1.Cl | 100 |
| COc1ccc(N2CCN(CCCCNC(=O)c3ccc(NC(=O)c4ccc(OC(F)(F)F)cc4)cc3)CC2)c(OC)c1 | 100 |
| COc1cc(OC)cc(-c2nn(-c3ccc([N+](=O)[O-])cc3Cl)c(=S)n2Cc2ccco2)c1 | 100 |
| CCCCCCn1c(Sc2ccc(C#N)c([N+](=O)[O-])c2)nnc1-c1cccs1 | 97 |
| Cc1cc(C(=O)Nc2ccc3c(c2)CCN3C2CCN(Cc3ccc(F)cc3Cl)C2)no1 (centres undefined) | 95 |
| C[C@@H]1CC[C@H](NC(=O)[C@H](CC2CCCC2)NC(=O)N2CCNCC2)C(=O)CN1S(=O)(=O)c1ccccn1.O=C(O)C(F)(F)F | 84 |
| COc1cccc(CNC(=O)c2cc(CNCc3ccccc3)ccc2-c2cccc(CNCc3ccc(-c4ccccc4)cc3)c2)c1.O=C(O)C(F)(F)F | 95 |
